Assay outcomes (PubChem)
The entries come from a sample that favours hits as a whole.
Pf Dd2 growth = inhibitors of Plasmodium falciparum Dd2 growth; Potency, µM (top dose mostly 28.9 µM), for the others: at the highest dose activity, negative = inhibition, actives largely listed as inhibitors; P. falciparum Dd2 growth, SYBR Green, 72 h; actives 4.3% (n = 120,000); active = well fitted inhibition curve with a large enough effect;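 note: plate controls were DMSO vehicle for no effect and reference drug for full effect; nearly all actives have a fitted effect of over 65% in size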
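Readout: SYBR Green fluorescence, 485 nm excitation, 535 nm emission, after ~16 h lysis at 37C. Before that, Dd2-infected red cells (2.5% hematocrit) grew 72 h with compound, 29 uM top final concentration.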
Active calls of the source: *; i = inactive; [ ] = remark or other dose. Potency is the fitted concentration of half-maximal effect.

SMILES	Pf Dd2 growth
COc1cccc(CCC(=O)N2CCC(C3CCNC3)CC2)c1 (stereo not given)	11%
CCCN1CCN(CCCNC(=O)c2cc3c(s2)-c2c(C)cccc2OC3)CC1	i
O=C(O)CC1(CC(=O)N[C@H]2CO[C@H]3[C@@H]2OC[C@@H]3n2nnnc2Oc2cccc(N3CCOCC3)c2)CCCC1	2%
CCOC(=O)Cn1c(=O)n(-c2ccccc2OC)c2nc(-c3ccccc3F)nc(C(N)=O)c21	-30%
O=C(NCc1ccccn1)C1CCCN(C2CCN(S(=O)(=O)C3CC3)CC2)C1 (stereo not given)	9%
COCC(=O)N[C@H]1C[C@@H](Cc2cc(CN(C)Cc3ccccc3)on2)C1(C)C	8.9µM*
Cc1cc2nc3n(c(=O)c2n1CC(=O)Nc1ccc2c(c1)OCCO2)CCCCC3	-7%
COc1ccc(CC(=O)NC2CCN(c3cc(-c4ccc(Cl)cc4)[nH]n3)C2)cc1OC (stereo not given)	7.9µM*
COc1cc(OC)c(OC)cc1CN1CCc2nc(Nc3ccc4c(c3)OCCO4)ncc2C1	10µM*
CCN(C(=O)Cn1cccc1-c1nc(-c2ccc(OC)c(F)c2)no1)c1ccccc1	i
O=C(Cc1ccccc1F)N1CCC2(CC1)N(c1ccccc1)C(=O)CS2(=O)=O	-40%
Cc1ccsc1C(=O)N1CC(C(=O)NC2CCCCC2)C2(CCOCC2)C1 (stereo not given)	-4%
CC(=O)N1CCC(C(=O)N2CCC(N3CC(OCC4CC4)C34CCOCC4)CC2)CC1 (stereo not given)	9%
CCCN1CCc2[nH]cnc2C12CCN(C(=O)[C@H]1Cc3ccccc3CN1)CC2	3%
CCCCSc1ncc(CN2CC[C@@]3(O)CCN(C(C)=O)C[C@H]3C2)cn1	-6%
O=C(c1ccccc1)N1CCC(c2nc(C3CCOCC3)no2)CC1	-2%
CC(C)c1nc2c(c(-c3ccc(O)cc3)n1)CN(C(=O)c1ccc(Cl)nc1)CC2	i
COc1ccc(C2Cn3nnc(-c4nc(-c5ccc(OC)c(F)c5)no4)c3CO2)cc1 (stereo not given)	-23%
COc1cccc(C2Cn3nnc(-c4nc(-c5ccc(C)cc5)no4)c3CO2)c1 (stereo not given)	i
CNC(=O)N1CCCC(c2nc(C(C)C)no2)CCNC(=O)CC1 (stereo not given)	27%
CCCCC(=O)OC1=C(C(=O)c2ccccc2)N(CC)S(=O)(=O)c2ccccc21	1%
COc1ccc2[nH]c3c(c2c1)CCN(C)C31CCN(C(=O)c2ccsc2)CC1	i
CCCN(CC1CCOC1)C(=O)CCCc1ccccc1 (stereo not given)	-11%[5.79 µM]
CC(=O)N1CCC2(CC1)CN(C(=O)c1ccc3[nH]ccc3c1)Cc1ccccc1O2	10µM*
CCn1cnnc1CC1CCNC1 (stereo not given)	14%
SMILES	Pf Dd2 growth
Cc1ccc(Cl)cc1NC(=O)N1CC(C(=O)N(C)C)C2(CCOCC2)C1 (stereo not given)	-10%
N#Cc1ccc(OCc2nc3c(n2Cc2ccccc2)C(=O)N(CC2CC2)CCN3)cc1	10µM*
O=C(CN1C(=O)NC(c2ccc(Cl)cc2)C2=C1COC2=O)Nc1ccc(Br)cc1F (stereo not given)	-23%
O=C(c1ccccc1)N1CCC2(Cc3ccccc3NC2=O)C1 (stereo not given)	-11%[44.1 µM]
Cc1ccc(C)c(Cn2cc(S(=O)(=O)c3ccc(Cl)cc3)c(=O)c3cc(F)ccc32)c1	i
Cc1ccc(C(=O)N2CCC(n3cc(-c4nc(C5CC5)no4)nn3)C2)s1 (stereo not given)	10µM*
CC(=O)Nc1ccc(C(O)[C@H]2COCC(=O)N2CC2CCCCC2)cc1 (stereo not given in full)	17%[44.1 µM]
Cc1ccnc(NC(c2ccccc2F)c2ccc3cccnc3c2O)c1 (stereo not given)	6.3µM*
O=c1[nH]c(C2CCCN(Cc3ccccc3)C2)nn1-c1ccc(Cl)cc1 (stereo not given)	i
CC(=O)NC1(C)CCCN(c2ccc(Oc3ccccc3)cc2)C1 (stereo not given)	18%[44.1 µM]
O=C(NCC(F)(F)F)c1cc(Br)cn2ccnc12	23%[44.1 µM]
Cc1cc(N2CCN(Cc3nc(-c4cccc(Cl)c4)no3)CC2)cc(C)n1	10µM*
COc1ccc(CN2CC[C@@H]3CN(S(C)(=O)=O)[C@@H]3C2)cc1C	i
CC(C)NC(=O)C[C@@H]1O[C@H](CNCc2cccc(Cl)c2)[C@@H](O)[C@H]1O	8%[44.1 µM]
COC(=O)c1ccc2c(c1)nc1n2[C@@H](CNC(C)=O)COC1	24%[44.1 µM]
CNCCN1C(=O)CC[C@H]2CN(C(=O)c3ccc(C(C)C)[nH]c3=O)CC[C@H]21	-3%
Cc1cccc(O[C@H]2COCCN(C(=O)c3cc(C)nn3C)C2)n1	28%[44.1 µM]
COc1cccc(Nc2cc(CN3CCC(C)(NC(C)=O)CC3)cc(OC)c2)c1	i
O=C1CSC2(C(=O)N(Cc3ccccc3F)c3ccccc32)N1c1cccc(C(F)(F)F)c1 (stereo not given)	7.1µM*
CCOC(=O)c1c(C)oc2nc(C)nc(Nc3cc(C)ccc3OC)c12	-9%
CCOc1ccc(NC(=O)c2c(NCc3ccc(C)o3)sc3c2CCCCC3)cc1	11µM*
COCCN1CCCCCC(O)c2cc(C(=O)NC3CCC3)ccc21 (stereo not given)	i
O=C(c1ccco1)c1cn(CCOc2ccc(F)cc2)c2ccccc12	1.3µM*
COCCNC(=O)C(NC(=O)CC(C)C)C1CCN(C(=O)c2ccccc2C)CC1 (stereo not given)	5%
Cc1cccc(NC(=O)c2cc3n(n2)CC(c2ccc(Cl)cc2)OC3)c1C (stereo not given)	-15%
SMILES	Pf Dd2 growth
CNC(=O)CCC[C@H]1NC[C@@H]2CC1CN(Cc1ccccc1)C2	-26%
COc1ccc([C@H]2C[C@@H](O)[C@@H](O)[C@@H]2NC(=O)Cc2ccc(Cl)cc2)cc1	-8%[44.1 µM]
COc1ccc2[nH]cc(CCNC(=O)C3Cn4cccc4C(=O)N3CC(C)C)c2c1 (stereo not given)	i
Cc1nc(N2CCC(NCCN3CCCOC3=O)CC2)c2ccsc2n1	-19%
CN1c2cc(C(=O)N3CCN(c4ccc(F)cc4)CC3)ccc2C(=O)N2CCCCCC21 (stereo not given)	i
COc1ccc(C(C(=O)O)N2CCCN(c3ncccn3)CC2)c(OC)n1 (stereo not given)	4%
CCOC(=O)c1c(C)oc2nc(C)nc(NCCc3ccc(S(N)(=O)=O)cc3)c12	i[5.79 µM]
Cn1cccc1CN1CCCC(COc2ccccc2C(=O)N2CCCCC2)C1 (stereo not given)	i
O=C(NC[C@H]1O[C@@H](CO)[C@@H](O)[C@H]1N1CCN(c2cccc(C(F)(F)F)c2)CC1)Nc1ccccc1	-8%
Cc1ccc(-c2nnc(C3CN(C(=O)c4ccc(C)nc4)CC34CCOCC4)o2)cc1 (stereo not given)	-5%
CCOC(=O)C1CCN(c2cc3c(cc2NC(=O)c2ccccc2Cl)n(C)c(=O)n3C)CC1	11µM*
O=C(NC1CC1)c1nc(-c2ccc(F)cc2)c2cnccn12	11µM*
O=C(NC1CCCCC1)C1c2ccccc2C(=O)N(Cc2ccccc2)C12CCCC2 (stereo not given)	-1%
COc1ccc(-c2noc(C(=O)NC(C)(C)C)c2[C@H](C)O)cc1	-11%[44.1 µM]
COc1ccc(OC)c(NC(=O)C2CCCN(S(=O)(=O)c3c(C)nn(C)c3C)C2)c1 (stereo not given)	i
CN1CC(=O)N(C2CCNCC2)Cc2c(NCCc3cccc(F)c3)ncnc21	-17%
COc1cc(CNCc2c(C(=O)O)c(C)n(Cc3cccc(Cl)c3)c2C)cc(OC)c1OC	0%
O=C(c1ccncc1)N1CCC(N2C(=O)C3(CCCCC3)C2c2ccncc2)CC1 (stereo not given)	-5%
CCOc1ccccc1CNC(=O)c1ccc(Cn2c(SCc3ccccc3)nc3cccnc32)cc1	11µM*
CCn1cc(C(=O)N2CCN(c3cc(C)ccc3C)CC2)c(=O)c2cc(S(=O)(=O)N3CCCCC3)ccc21	12%
